Cav3 T inh: blocks human Cav3.2 T-type calcium channel; O95180; 100,000 compounds, 4% hits; Cav3.2-expressing cells, Fluo-4 calcium fluorescence FDSS; active compounds read low; AID 449739; B-score at 10 µM;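 active = single-dose well whose peak fluorescence ratio is a statistical outlier from its plate by either plate-standardised score or position-corrected B-score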
PostGolgi yeast: growth inhibition of a yeast mutant, post-Golgi transport screen; AID 739; inhibition, % at 10 µM; 98,000 compounds, 0.9% hits; post-Golgi transport phenotypic cell assay;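 note: yeast cells grown in 1536-well plates; yeast grown about 18 h at 30C before absorbance read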
hDAT+cocaine: modulates human dopamine transporter uptake under cocaine. Q01959. LLC-PK1 hDAT cells, [14C]-dopamine uptake with cocaine IC80; actives deviate in either direction. B-score at 10 µM. 110,000 compounds, 1.3% hits;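 active = Z score or B-score, a plate-position-corrected score, falls beyond the plate's 99.7% confidence bounds, in either direction; inactive = both scores lie inside the 99.7% bounds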;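 note: scored against the spread of the other compound wells on the same plate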
PLAP activator: activators of human placental alkaline phosphatase; activation fold at 20 µM; 96,000 compounds, 1.2% hits; P05187; purified PLAP enzyme, luminescent substrate read-out; active compounds read high; AID 696; in the data active = activation fold above about 2
Target sequence (P05187 whole entry, looked up): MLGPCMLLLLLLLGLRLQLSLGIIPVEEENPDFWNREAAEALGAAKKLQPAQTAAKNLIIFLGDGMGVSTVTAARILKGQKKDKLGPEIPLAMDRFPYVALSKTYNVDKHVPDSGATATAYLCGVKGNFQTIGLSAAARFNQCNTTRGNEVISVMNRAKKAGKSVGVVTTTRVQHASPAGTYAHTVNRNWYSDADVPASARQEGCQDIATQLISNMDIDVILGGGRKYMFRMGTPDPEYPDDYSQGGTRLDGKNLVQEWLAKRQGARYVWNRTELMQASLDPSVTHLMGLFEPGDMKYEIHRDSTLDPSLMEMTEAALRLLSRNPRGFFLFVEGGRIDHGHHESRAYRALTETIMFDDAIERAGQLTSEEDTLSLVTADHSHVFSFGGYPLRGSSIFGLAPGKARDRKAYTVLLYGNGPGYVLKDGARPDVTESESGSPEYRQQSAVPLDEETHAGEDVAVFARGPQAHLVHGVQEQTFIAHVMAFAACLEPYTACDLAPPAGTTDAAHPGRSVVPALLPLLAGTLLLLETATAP
PostGolgi ctrl: yeast control strain growth, post-Golgi counter-screen | inhibition, % at 10 µM | efflux-deficient yeast background strain, growth absorbance A615, 16 h | 98,000 compounds, 5% hits
The depositor's hits bear a star; nt = not tested or not shown. Rows were chosen to be rich in hits. Some 9.6% of all compounds tested hit in one or more screens of this group. Cut-off read from the data, not from the text of the source, unless noted: active = inhibition above about 30%; inactive = the rest.

SMILES | Cav3 T inh | PostGolgi yeast | hDAT+cocaine | PLAP activator | PostGolgi ctrl
CCOC(=O)/C(C#N)=C/C1=C(N2CCCC2)CC(C)(CC)OC1 (stereo not given) | 2.5 | 4 | -0.97 | 1 | 16
COc1ccc(Cn2nnnc2C(c2ccccc2Cl)N2CCN(C3CCCC3)CC2)cc1 (stereo not given) | -0.0035 | 16 | -0.65 | 1.7 | 14
CCOC(=O)c1cc(C)n(S(=O)(=O)c2ccc(C)cc2)c1C | -1.2 | -7 | -1 | 1.2 | 1
Cc1c(Cl)ccc2c1NC(=O)[C@]21N[C@@H](Cc2ccccc2)[C@H]2C(=O)N(c3ccc(F)cc3)C(=O)[C@H]21 | -0.069 | -10 | 1.1 | 1.5 | 20
O=C(c1cc(Cl)cc(Cl)c1)N1CCOCC1 | 0.0029 | -2 | 0.67 | 0.9 | 6
CC1=NC(C(F)(F)F)(C(F)(F)F)C(C#N)=C(C)N1 | 0.15 | 0 | -3.8* | 0.9 | 7
Cc1noc(C)c1S(=O)(=O)N(CC(=O)N1CCCC1)c1ccc(C(C)C)cc1 | -1.3 | -16 | 0.42 | 1.3 | 0
O=C1C=C(c2ccccc2)OC(=O)C1C(=O)c1ccccc1 (stereo not given) | -0.092 | nt | -0.41 | nt | nt
Cn1cccc1Cc1nnc(SCC(=O)Nc2ccc(Cl)cc2)n1-c1ccc(F)cc1 | -9.8* | 5 | 2.8* | 1.6 | 19
CCOC(=O)CSc1nc2cc3c(cc2cc1CC)OCCO3 | -4.6* | nt | -0.26 | nt | nt
Cc1cc(C)n(-c2nc(NCCC(C)C)c3c4c(sc3n2)COC(C)(C)C4)n1 | nt | -5 | nt | 2.9* | 33*
O=C(NCCCn1ccnc1)c1ccc2c(c1)OCCO2 | -0.21 | -6 | -0.072 | 1 | 47*
Cc1ccc(S(=O)(=O)N2CCC(C(=O)N3CCC[C@H]3C(=O)NC3CCS(=O)(=O)C3)CC2)cc1 (stereo not given in full) | 0.38 | -1 | 1 | 2* | -4
Cc1ccc(-c2noc(CN(C(=O)CCN3C(=O)c4ccccc4C3=O)C(C)C)n2)cc1 | -1.6 | -2 | -0.0066 | 1.5 | 11
O=C(c1cccc(S(=O)(=O)N2CCOCC2)c1)N1CCCCCC1 | -0.83 | 5 | -0.37 | 1.1 | 0
CCN(c1ccccc1)S(=O)(=O)c1ccc(OCc2c(C)noc2C)cc1 | -4.4* | 4 | 0.5 | 1 | 24
COc1ccccc1NC(=O)CCN1CCN(CCC(=O)Nc2ccccc2OC)CC1 | nt | nt | nt | 1.2 | nt
COc1ccc(C(c2nnnn2Cc2ccccc2)N2CCN(c3nc4ccccc4s3)CC2)cc1 (stereo not given) | -4.8* | 10 | -0.49 | 1.6 | 23
Cc1sc(-c2ccncc2)nc1OC(=O)c1ccc(Cl)cc1 | -0.042 | 0 | -1.2 | 1 | 36*
CCOC(=O)C1C(=O)NC(SCC(N)=O)=C(C#N)C1c1ccccc1OCC (stereo not given) | -0.022 | 7 | 0.83 | 1.4 | 12
CCOC(=O)c1ccc(N2C(=O)CC(N(C)CCc3ccc(OC)c(OC)c3)C2=O)cc1 (stereo not given) | 0.27 | -4 | 0.58 | 1.4 | -3
COc1ccc(-n2c(Cc3cccn3C)nnc2SCC(=O)NCc2ccc(F)cc2)cc1 | -7.1* | 2 | 2.3 | 1.5 | 12
COc1ccccc1CNC(=O)C(CCSC)NC(=O)C1CCC(C)CC1 (stereo not given) | -0.15 | 20 | -0.34 | 1.1 | 6
Cc1nn(C(=O)c2cc3sccc3[nH]2)c(C)c1C | -0.35 | -6 | 0.063 | 0.9 | 22
O=C(c1ccco1)N1CCN(S(=O)(=O)c2ccc(S(=O)(=O)NC3CCCCC3)cc2)CC1 | -1.4 | -3 | -0.8 | 1 | 13
SMILES | Cav3 T inh | PostGolgi yeast | hDAT+cocaine | PLAP activator | PostGolgi ctrl
CCOc1ccc(N2CC(C(=O)Nc3ccc(F)cc3F)CC2=O)cc1 (stereo not given) | -1.3 | 2 | -1.1 | 1 | 3
CCCCCc1cc(O)c2c(C)cc(=O)oc2c1 | -0.11 | 9 | -1 | 1.1 | 61*
CC(C)c1ccc(-c2nn(-c3ccccc3)cc2C2C(C#N)=C(N)OC3=C2C(=O)CC(C)(C)C3)cc1 (stereo not given) | -5.3* | -11 | 0.53 | 1.2 | 15
COc1ccc2nc(N3CCCC3)c(C#N)cc2c1 | -3.6* | 0 | 1.5 | 1.3 | 7
COc1ccc(C)cc1S(=O)(=O)Nc1ccc(F)cc1 | -0.87 | -6 | -1.2 | 0.9 | 10
N#C[C@H]1[C@H](c2ccccc2)[C@](C#N)(C(=O)c2ccccc2)[C@@H]2C=Cc3ccccc3N21 | nt | 2 | nt | 1.1 | 16
CC(C)OCCCN1C(=O)c2[nH]nc(-c3ccccc3O)c2C1c1cccc(Cl)c1 (stereo not given) | 0.89 | 12 | -1.7 | 1.3 | 18
O=C(Nc1cccc2nsnc12)C1CC(=O)N(c2ccccc2)C1 (stereo not given) | 0.12 | -10 | -1.4 | 1.3 | 7
COc1ccc2occ(C(=O)c3cccs3)c2c1 | -1.6 | 8 | 0.74 | 0.7 | 10
O=C(CO)N/N=C/c1ccc(Cl)cc1 | 0.1 | 5 | 0.73 | 1.1 | -3
Oc1ccc(Br)cc1-c1nc2cnccn2c1NC1CCCC1 | -2.8 | 6 | 0.091 | 1 | 63*
Cc1ccc(NC(=O)c2cc(S(=O)(=O)N3CCOCC3)ccc2F)c(C)c1 | 0.16 | -8 | 0.86 | 1 | 10
C=CCOc1c(Br)cc(CNc2ccc(NC(=O)CCC)cc2)cc1OCC | -5.4* | -10 | 1.8 | 1.4 | -1
CCN(Cc1ccccc1)C(c1ccccn1)c1nnnn1C1CCCCC1 (stereo not given) | -4* | nt | -0.93 | nt | nt
CCOC(=O)C(C)n1cnc2c(nnn2Cc2ccc(C)cc2)c1=O (stereo not given) | 0.088 | 2 | 1 | 1.2 | 3
O=S(=O)(NCc1cc(-c2ccccc2Cl)no1)c1ccc(Cl)cc1 | -7.2* | 5 | -0.29 | 0.7 | 24
COc1ccc2c(c1OC)C(=O)N1N=C(c3ccccc3)CC21 (stereo not given) | 1.5 | 0 | 0.65 | 1 | -4
CC12CCC(C(=O)Nc3ncc([N+](=O)[O-])s3)(OC1=O)C2(C)C (stereo not given) | -0.42 | -3 | -2.3 | 0.7 | 14
COCCn1c(=S)[nH]c2cc(C(=O)N3CCc4ccccc43)ccc2c1=O | 0.5 | -14 | -0.16 | 1.2 | 96*
O=S(=O)(c1ccc(OCC(O)CN2CCN(c3ccccc3O)CC2)cc1)N1CCOCC1 (stereo not given) | 1.1 | 3 | 0.85 | 1.3 | 45*
CCCC(=O)N1CCN(c2nc(CC(C)C)c3c(c2C#N)CCC3)CC1 | -5.5* | 17 | 2.6* | 1.4 | 12
CCOC(=O)N1CCN(C(=O)Nc2ccc(Cl)cc2Cl)CC1 | 0.34 | 9 | 2 | 1.1 | 9
Cc1ccc(-c2nnn(CC(=O)N(Cc3ccco3)C(C(=O)NC(C)(C)C)c3cccs3)n2)o1 (stereo not given) | -6.3* | 0 | 0.16 | nt | 11
O=C1CC(N2CCN(c3cccc(C(F)(F)F)c3)CC2)C(=O)N1c1ccccc1F (stereo not given) | -3.2* | 26 | 3.2* | 1.6 | 25
COc1ccc(-c2nnc(Sc3nc4ccccc4o3)c3ccccc23)cc1 | -0.9 | -2 | -0.61 | nt | 46*
c1csc(-c2nc3nc4ccccc4nc3n2Cc2ccc3c(c2)OCO3)c1 | -3.2 | -6 | 1.4 | 1.5 | 44*
O=C(O)c1cccc(NS(=O)(=O)c2ccc3nnn(O)c3c2)c1 | 0.015 | -5 | -0.64 | 0.9 | 0
COCCOC(=O)C1=C(C)NC(=O)N(C(C)=O)C1c1ccc(Cl)cc1 (stereo not given) | -0.22 | 7 | 1.5 | 1 | 1
COc1ccccc1-c1nnc(SCC(=O)Nc2nc(-c3ccccc3)cs2)n1C | -6.6* | -14 | 0.036 | 1.8 | 11
Brc1ccccc1Cn1c(-c2cncs2)nc2ccccc21 | -0.8 | 8 | -0.19 | 0.8 | 63*

Screens: PubChem, several laboratories
